PubChem BioAssay AID2796 (The Scripps Research Institute Molecular Screening Center, 2010)
The whole screen tested about 320,000 compounds, of which about 8,000 (2.5%) were called active. The sample holds actives, similar compounds and a random draw of the others, so the mix is not that of the screen. Rule as the data show it: active = activation above about 47%; inactive = the rest.

biological target: Aryl hydrocarbon receptor (Homo sapiens) (UniProt P35869); test: AHR activators, primary screen, cell-based, luminescence, luciferase reporter, human (AID 2796); conditions: AHR-responsive luciferase reporter cells, at 5 µM, hits give high values;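 also: 0% = vehicle wells and 100% = reference agonist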
Sequence (P35869 whole entry, looked up): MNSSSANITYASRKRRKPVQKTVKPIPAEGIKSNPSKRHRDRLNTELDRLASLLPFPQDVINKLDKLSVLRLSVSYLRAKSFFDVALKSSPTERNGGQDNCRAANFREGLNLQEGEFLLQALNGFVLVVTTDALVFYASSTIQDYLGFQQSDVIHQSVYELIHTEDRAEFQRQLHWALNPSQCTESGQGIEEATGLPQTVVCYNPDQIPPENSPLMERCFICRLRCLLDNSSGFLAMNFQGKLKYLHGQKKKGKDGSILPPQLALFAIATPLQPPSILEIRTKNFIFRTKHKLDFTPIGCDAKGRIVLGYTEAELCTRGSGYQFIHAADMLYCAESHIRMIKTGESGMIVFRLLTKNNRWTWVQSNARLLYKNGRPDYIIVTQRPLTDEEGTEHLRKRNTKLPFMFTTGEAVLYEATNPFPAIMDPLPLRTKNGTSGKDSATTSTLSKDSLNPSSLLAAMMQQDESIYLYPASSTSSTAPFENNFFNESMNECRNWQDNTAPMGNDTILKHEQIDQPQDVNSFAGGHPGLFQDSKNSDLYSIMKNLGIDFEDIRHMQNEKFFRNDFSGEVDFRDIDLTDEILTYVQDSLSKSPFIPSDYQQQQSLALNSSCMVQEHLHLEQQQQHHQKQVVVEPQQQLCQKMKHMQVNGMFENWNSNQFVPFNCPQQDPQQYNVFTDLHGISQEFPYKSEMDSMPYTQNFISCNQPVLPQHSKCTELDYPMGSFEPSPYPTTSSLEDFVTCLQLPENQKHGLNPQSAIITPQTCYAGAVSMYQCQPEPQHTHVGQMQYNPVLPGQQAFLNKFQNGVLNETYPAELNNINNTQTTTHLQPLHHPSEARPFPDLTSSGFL

Row | Structure (SMILES) | activation
1 | CC(=O)NC(=S)Nc1ccc(NC(=O)c2cccnc2)cc1 | 0.34% (inactive)
2 | Cc1ccc(S(=O)(=O)N2CCOCC2)cc1NC(=O)COC(=O)c1cnccn1 | 0.82% (inactive)
3 | Cc1c(C)c(C)c2[nH]c(=S)[nH]c2c1C | 52.1% (active)
4 | CCOC(=O)c1ccc2[nH]c3c(c2c1)CCCC3NC=O (configuration not stated) | 115% (active)
5 | COc1ccc2oc(=O)cc(-c3cc4ccccc4o3)c2c1 | 18.4% (inactive)
6 | O=C(COc1ccc(-c2ccccc2)cc1)NN=C1CCCC1 | 52.1% (active)
7 | CCOc1ccc(/C=C(/NC(=O)c2ccccc2)C(=O)NCCC(=O)O)cc1 | 3.46% (inactive)
8 | CCOC(=O)C1(CCOc2ccccc2)CCN(Cc2cc(OC)cc(OC)c2)CC1 | 7.35% (inactive)
9 | CCOCCCNC(=O)C(NC(=O)CNC(=O)c1ccccc1)c1ccc(C)cc1 (configuration not stated) | 0.56% (inactive)
10 | Fc1cccc(CSc2nnc3ccc(-c4ccncc4)nn23)c1 | 4.81% (inactive)
11 | CCOC(=O)CSc1nc2ccc(C)cc2[nH]1 | 1.6% (inactive)
12 | COc1c(O)cccc1-c1nnn(CCC(=O)OCC(=O)c2ccccc2)n1 | 1.67% (inactive)
13 | CC(=O)c1ccc(NC(=O)Nc2ccc([N+](=O)[O-])cc2C)cc1 | -4.23% (inactive)
14 | c1ccc(C2=Nc3cccc4cccc(c34)N2)cc1 | 19.3% (inactive)
15 | N/C(=N\OS(=O)(=O)c1cccc([N+](=O)[O-])c1)c1ccncc1 | 0.65% (inactive)
16 | O=[N+]([O-])c1cccc(C2=NCCS2)c1 | 0.6% (inactive)
17 | O=C(c1ccc(F)cc1)N1CCC(n2nnc3ccccc32)CC1 | -1.01% (inactive)
18 | CCCN(CC1CC1)C(=S)NC(=O)c1ccccc1Br | 0.93% (inactive)
19 | O=c1oc(-c2ccco2)nc2sc3c(c12)CCCCC3 | 5.12% (inactive)
20 | Cc1ccc(CN(CC(=O)NC2CCCCC2)C(=O)c2csnn2)cc1 | -0.48% (inactive)
21 | O=C(COC(=O)c1ccc(F)cc1)NCC1COc2ccccc2O1 (configuration not stated) | -0.1% (inactive)
22 | COc1ccc(OCCNC(=O)c2cc(C3CC3)nc3c2cnn3C(C)C)cc1 | 5.03% (inactive)
23 | O=C(N/N=C/c1c[nH]c2ccccc12)c1ccccc1O | 19% (inactive)
24 | c1ccc(-c2cc(-c3ccccc3)[nH]n2)cc1 | 65.1% (active)

Row | Structure (SMILES) | activation
25 | O=C(COc1ccccc1)Nc1cc2c3c(c1)CC(=O)N3CCC2 | 8.04% (inactive)
26 | CSc1ccc(C#N)cc1NC(=O)c1ccc(Cl)cc1 | 96.9% (active)
27 | COc1ccccc1N=Cc1c(O)c2ccccc2oc1=O | 4.13% (inactive)
28 | Fc1ccc2[nH]c3c(N4CCSCC4)ncnc3c2c1 | 58.6% (active)
29 | CCOc1ccc(C2=CC(c3ccccc3)n3ncnc3N2)cc1 (configuration not stated) | -3.83% (inactive)
30 | O=C(Cc1nc2ccccc2[nH]c1=O)c1ccc(Cl)cc1 | 57.9% (active)
31 | COc1ccc(NS(=O)(=O)c2ccc(NC(=O)c3ccc(N(C)S(C)(=O)=O)cc3)cc2)cc1 | -0.42% (inactive)
32 | O=C(Nc1cc(S(=O)(=O)Nc2ccc(Cl)cc2)ccc1O)c1ccc(F)cc1F | 111% (active)
33 | Cn1c(N2CCOCC2)c(C=O)c2ccccc21 | 1.65% (inactive)
34 | COc1ccccc1CN1CC(C(=O)NCCc2cn[nH]c2)CCC1=O (configuration not stated) | 2.31% (inactive)
35 | CCCNC(=O)c1ccc(N2CCC3(CC2)CC(c2cccc(Br)c2)=NO3)c(NC(=O)c2ccco2)c1 | -6.12% (inactive)
36 | O=C(CSC1=NCCS1)Nc1nc(-c2ccccc2)cs1 | 18.4% (inactive)
37 | CCC(C)c1ccc(NC(=O)COC(=O)C2CCCC2)cc1 (configuration not stated) | -0.7% (inactive)
38 | COc1ccc(CCNS(=O)(=O)c2ccc(Cl)s2)cc1OC | 1.04% (inactive)
39 | Cc1c(C(=O)Nc2cccc(S(=O)(=O)N3CCOCC3)c2)oc2ccccc12 | 67.5% (active)
40 | COc1ccc(CC(=O)OC(C)C(=O)Nc2ccc(S(N)(=O)=O)cc2)cc1 (configuration not stated) | 0.17% (inactive)
41 | COc1ccc(/C=N/n2c(C)cc(C)cc2=O)cc1 | -0.2% (inactive)
42 | COC(CNC(=O)c1ccc2c(c1)ncn2-c1cc(C)cc(C)c1)OC | 1.33% (inactive)
43 | CCC(C)NC(=O)C1c2ccccc2C(=O)N1Cc1ccccc1 (configuration not stated) | 0.97% (inactive)
44 | O=C(CCNC(=O)c1ccccc1Cl)NN=Cc1ccco1 | -0.2% (inactive)
45 | Cc1cc2nc3n(c2cc1C)CC1CC(C(=O)NCCC(C)C)N(C)C31 (configuration not stated) | 2.06% (inactive)
46 | Cc1cc(N/N=C\c2ccc(Br)cc2)nc(-n2nc(C)cc2C)n1 | 27.3% (inactive)
47 | Cc1cccc(NC(=O)c2ccc(S(=O)(=O)N(C)c3ccccc3)cc2)n1 | 13.7% (inactive)
